# According to PubChem BioAssay AID588391 (Broad Institute, 2011):
# Hit rate of the full screen: of about 350,000 compounds, about 180 (0.051%) were called active. The sample holds actives, similar compounds and a random draw of the others, so the mix is not that of the screen.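 How the source made its calls: active means mean inhibition across replicates of 30% or more, whatever share of single replicates reach that level; inconclusive means mean inhibition below 30% while every single replicate reaches 30%; inactive means the rest.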
# Target: Protein disulfide-isomerase (Homo sapiens) (UniProt P07237)
# Sequence (P07237 whole entry, looked up): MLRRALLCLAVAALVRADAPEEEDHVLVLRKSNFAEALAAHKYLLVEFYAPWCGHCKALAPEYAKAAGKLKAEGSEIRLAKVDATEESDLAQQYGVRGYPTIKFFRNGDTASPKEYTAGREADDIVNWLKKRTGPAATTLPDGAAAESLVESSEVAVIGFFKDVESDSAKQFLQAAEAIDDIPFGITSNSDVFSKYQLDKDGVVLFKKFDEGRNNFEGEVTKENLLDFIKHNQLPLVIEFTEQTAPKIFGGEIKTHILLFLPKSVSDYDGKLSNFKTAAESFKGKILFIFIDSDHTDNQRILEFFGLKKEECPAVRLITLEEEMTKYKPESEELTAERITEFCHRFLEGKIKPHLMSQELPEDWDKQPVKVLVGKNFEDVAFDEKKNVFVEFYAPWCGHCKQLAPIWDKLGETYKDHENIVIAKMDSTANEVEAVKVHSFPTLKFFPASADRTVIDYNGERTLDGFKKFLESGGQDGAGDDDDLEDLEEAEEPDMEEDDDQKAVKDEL
# Experiment: blockers of PDI-driven insulin aggregation – biochemical, turbidity, single point, plate reader, primary screen (AID 588391);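 further: absorbance from insulin aggregation driven by PDI reduction with DTT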
# Details: A650, 90 min, at 10 µM, stronger effect = higher value
row,Structure (SMILES),inhibition
1,COc1cccc(NC(=O)C2(C)CCN2Cc2ccccc2Cl)c1 (stereo unspecified),2.3% (inactive)
2,CCc1nc2ccc(C(=O)N(C)CCN(C)C)cn2c1N(CC)CCOC,12.7% (inactive)
3,COc1ccccc1CNC(=O)c1cc(-c2cc(F)ccc2OC)n[nH]1,-13.3% (inactive)
4,OC[C@H]1O[C@@H](c2nc(-c3nc(-c4ccc(F)cc4)no3)cs2)[C@H](O)[C@@H](O)[C@H]1O,9.06% (inactive)
5,CCc1nc2ccc(C(=O)NCc3ccc(OC)cc3)cn2c1N(CC)Cc1cccc(Br)c1,19.2% (inactive)
6,CCc1nc2ccc(C(=O)NC3CCN(Cc4ccccc4)CC3)cn2c1N(CC)CCOC,-3.56% (inactive)
7,COc1ccc(OC)c(NC(=O)C2(C)CCN2C(=O)Cc2ccccc2)c1 (stereo unspecified),0.456% (inactive)
8,CCOC(=O)c1c(NC(C)=O)sc2c(O)c(Br)ccc12,3.13% (inactive)
9,O=CNc1cc(-c2ccc(C(=O)N3CCOCC3)cc2)cn2c(-c3ccc(F)cc3)cnc12,-18.3% (inactive)
10,Cc1nc2c(OCc3ccc(Cl)cc3Cl)cccn2c1N(C)CC1CC1,-3.07% (inactive)
11,CCCNC(=O)C1(C)CCCN(C(=O)c2oc3ccccc3c2C)C1 (stereo unspecified),10.4% (inactive)
12,CC(C)(C)c1ccc(/C=C2\SC(=O)N=C2N)cc1,7.63% (inactive)
13,COc1cccc(CNc2nc(NCc3ccccc3OC)nc3ccsc23)c1,-20.9% (inactive)
14,COc1ccc(Br)c(Cn2c(C)c(C(=O)NCc3cccs3)sc2=O)c1,6.08% (inactive)
15,Cc1nc2c(OCC(=O)C(C)(C)C)cccn2c1N(C)Cc1cccs1,-1.4% (inactive)
16,CN(C)CCNC(=O)c1cccc(-c2cnc3c(NC=O)cc(-c4cccc(C(F)(F)F)c4)cn23)c1,4.96% (inactive)
17,OC(c1cc(Cl)cc(Cl)c1)c1ncc(-c2ccccc2C(F)(F)F)[nH]1 (stereo unspecified),-0.656% (inactive)
18,Cc1ccc(NS(=O)(=O)c2cc3c(cc2Br)NC(=O)CO3)cc1C,-4.51% (inactive)
19,O=C(Nc1nnc([C@H]2C[C@H](O)[C@@H](CO)O2)s1)c1cccc(Cl)c1,12.3% (inactive)
20,COc1cccc(CNc2nc(NCc3cccs3)nc3ccsc23)c1,-1.8% (inactive)
21,CC1(C(=O)NCc2ccc(F)c(F)c2)Cc2c(-c3ccc4c(c3)OCO4)ccnc2O1 (stereo unspecified),5.69% (inactive)
22,CCCOc1ccc(F)cc1-c1cc(C(=O)Nc2ccc(F)cc2)[nH]n1,5.38% (inactive)

row,Structure (SMILES),inhibition
1,CC(C)Oc1cc(F)ccc1-c1cc(C(=O)Nc2ccc(F)cc2)[nH]n1,10.8% (inactive)
2,CCc1nc2c(OCc3ccc(Cl)cc3Cl)cccn2c1N(C)C(=O)C(C)C,1.84% (inactive)
3,CCOC(=O)c1[nH]c2ccc(OC)cc2c1NC(=O)N1CCOCC1,-4.02% (inactive)
4,CC1(Cc2ccccc2C#N)C(=O)Nc2ccc(-c3ccc4[nH]ccc4c3)cc21 (stereo unspecified),7.54% (inactive)
5,O=C(NC(c1ccc(Cl)cc1)c1cnccn1)C1CCN(Cc2ccc(Cl)cc2)CC1 (stereo unspecified),-28.5% (inactive)
6,O=C(CCC(=O)N/N=C/c1ccc(Br)o1)N/N=C/c1ccc(Br)o1,-7.35% (inactive)
7,Cc1cc(C)n2nc(CNS(=O)(=O)c3c(F)c(F)c(F)c(F)c3F)nc2n1,127% (active)
8,CC(=O)Nc1cc(-c2ccccc2F)cn2c(-c3cccc(C(F)(F)F)c3)cnc12,0.488% (inactive)
9,CC(C)Oc1ccc(CN2CCC2(C)C(=O)NCc2ccc(C(F)(F)F)cc2)cc1 (stereo unspecified),4.17% (inactive)
10,O=C1N=C(N2CCc3ccccc3C2)S/C1=C\c1ccc(O)cc1,-5.75% (inactive)
11,CCNC(=O)C1CCCN(C(=O)c2cc(F)ccc2C)CC1 (stereo unspecified),-2.55% (inactive)
12,COc1ccc(-c2ccc(C(=O)NCCN3CCOCC3)c3occc23)c(C)c1,0.104% (inactive)
13,Cc1ccc(Sc2ccc(NC(=O)c3ccc(F)cc3)cc2C#N)cc1,1.62% (inactive)
14,CCOc1cc(N2CCOCC2)c(OCC)cc1NC(=O)COC(=O)[C@H](Cc1c[nH]c2ccccc12)NC(C)=O,44.5% (active)
15,NC(c1csc(NC(=O)Nc2cccc(C(F)(F)F)c2)n1)C1CCCCC1 (stereo unspecified),0.691% (inactive)
16,COc1ccc(C2CC(c3cccc(OC)c3)=NN2c2ccc(S(N)(=O)=O)cc2)cc1 (stereo unspecified),-2.45% (inactive)
17,Cc1cccc(C)c1Cn1c(C)c(C(=O)NCc2cccc(Cl)c2)sc1=O,12.4% (inactive)
18,CCCNC(=O)c1cc(C2CCCCN2S(=O)(=O)c2cn(C)cn2)on1 (stereo unspecified),-5.28% (inactive)
19,CC(C)Nc1nc(NCCOc2ccccc2Cl)c2sccc2n1,0.492% (inactive)
20,Cc1cccc(CNC(=O)c2sc(=O)n(Cc3ccccc3C)c2C)c1,-13.7% (inactive)
21,CC(C)NC(=O)C1(C)CCCCCN1C(=O)c1ccc(-c2ccccc2)cc1 (stereo unspecified),0.373% (inactive)
22,O=C(NC(c1ccc(-c2ccccc2)cc1)c1cnccn1)C1CCN(CCOc2ccc(Cl)cc2Cl)CC1 (stereo unspecified),4.84% (inactive)

row,Structure (SMILES),inhibition
1,Cc1cc(O)ccc1-c1cc(C(=O)NCc2cc(C(F)(F)F)cc(C(F)(F)F)c2)[nH]n1,-11.3% (inactive)
2,CN(C)CCNC(=O)c1ccc(-c2cn3c(-c4ccc(Oc5ccccc5)cc4)cnc3cn2)cc1,-1.11% (inactive)
3,COc1cccc(CNc2nc3cc(-c4csc5ccccc45)sc3c(=O)n2C)c1,-2.68% (inactive)
4,COc1ccc(-c2ccc(C(=O)NC(C)C)c3occc23)c(C)c1,-1.92% (inactive)
5,CCCc1ccc(C(O)c2ncc(-c3cccc(OC)c3)[nH]2)cc1 (stereo unspecified),-4.13% (inactive)
6,CCCS(=O)(=O)NC(=O)C1(C)CCCN(C(=O)c2cccs2)C1 (stereo unspecified),5.08% (inactive)
7,CNc1cnc(-c2cc(OC)c(OC)c(OC)c2)cn1,-1.94% (inactive)
8,CC(C)Oc1cc(F)ccc1-c1cc(C(=O)Nc2cccc(Cl)c2)[nH]n1,12.1% (inactive)
9,CCOC(=O)c1c(-c2ccccc2)oc2cc(Br)c(O)cc12,36.3% (active)
10,NC1=NC(=O)S/C1=C\c1ccc(O)cc1,43.5% (active)
11,COc1ccc2[nH]c3c(C)c4cc[n+](C)cc4c(C)c3c2c1,46.3% (active)
12,CCCNC(=O)c1cc(C2CCCCN2C(=O)OC)on1 (stereo unspecified),5.56% (inactive)
13,CC1(C(=O)NS(=O)(=O)c2cccc(OC(F)F)c2)CCN1C(=O)C1CC1 (stereo unspecified),-4.8% (inactive)
14,CCCC(=O)N1CCC1(C)C(=O)NS(=O)(=O)c1ccc(Cl)cc1 (stereo unspecified),9.48% (inactive)
15,O=C(NCc1cccc(C(F)(F)F)c1)c1ccc2sc(COCCO)nc2c1,-1.75% (inactive)
16,COc1cccc(C(O)c2ncc(-c3ccc4ccccc4c3)[nH]2)c1 (stereo unspecified),7.38% (inactive)
17,CC=CCn1c(SCCCc2ccccc2)nc2c1c(=O)[nH]c(=O)n2C,8.5% (inactive)
18,CNc1cncc(-c2ccc(NS(C)(=O)=O)cc2)n1,-0.527% (inactive)
19,CC(=O)c1cccc(-c2cnc3c(NC=O)cc(-c4ccccc4Oc4ccccc4)cn23)c1,-15.6% (inactive)
20,Cc1nc2c(OCc3cccc(Cl)c3)cccn2c1N(C)CC1CC1,4.97% (inactive)
21,CCNC(=O)C1(C)CCN(Cc2ccc(C(=O)OCC)o2)C1 (stereo unspecified),8.45% (inactive)
22,CCOCCC(=O)Nc1ccc2c(c1)c(=O)n(C)n2-c1ccc2ccccc2c1,-6.74% (inactive)
